Our source for the Kd values is article PMC5540273 (PLoS ONE, 2017).
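Further: kd values determined as follow-up on hits from a single-replicate KINOMEscan panel screen.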

For one experiment, the system named is EGFR.
Turning to `Cn1cncc1-c1ccc2ncnc(Nc3ccc(OCc4ccccc4)cc3)c2c1` [GW320571], the Kd (usually the equilibrium constant for the complex coming apart) worked out at 49 nM.

Turning to `Cl.NC(=O)c1cccc(Nc2nccc(Nc3ccc(Oc4cccc(Cl)c4)c(Cl)c3)n2)c1` [GW659008], the Kd came out at 120 nM.

For the compound `Cl.O=C(Nc1cccc(-c2nn3ncccc3c2-c2ccnc(Nc3cccnc3)n2)c1)c1c(F)cccc1F` [GSK312879], binding was put at a Kd of 38 nM. This Kd is about 3.2-fold lower than that of the compound before.

The subject of another experiment is T1, ERK4.
T1 construct: gene MAPK4
`Cc1cccc(-c2nc(C)cc(Nc3ccncc3)n2)n1` [GSK257997] had a Kd above 10000 nM.

As for `CS(=O)(=O)c1ccc(-c2nc3n(c2-c2ccncc2)CCC3)cc1` [SKF-105942], the Kd is above 10000 nM.

Compound `O=C(Nc1n[nH]c2nc(-c3nccs3)c(Br)cc12)C1CCCC1` [SB-742609] gave a Kd above 10000 nM.

The subject of a further experiment is FLT3.
With `Cc1ccc(NC(=O)Nc2cc(C(C)(C)C)nn2-c2ccccc2)cc1` [GSK1014915], binding was put at a Kd of 26 nM. This counts as double-digit nanomolar.

For `O=C(Nc1n[nH]c2nc(-c3nccs3)c(Br)cc12)C1CC1` [SB-742251], the Kd was 190 nM.

In the case of `Cn1ccc2ncnc(Oc3ccc(NC(=O)Nc4ccccc4)cc3)c21`, the dissociation constant (Kd) came to 33 nM.

The subject of another experiment is GAK.
For `Cc1ccc(-c2cc(-c3c[nH]nc3-c3ccccn3)ccn2)cc1` [GW684088], binding was characterised by a dissociation constant (Kd) of 110 nM. This lies in the sub-micromolar range.

In turn, `Fc1cc(Cl)ccc1Nc1ccnc2cc(I)ccc12` [GW551191] had a Kd of 340 nM.

In turn, `CSc1nn2c(=O)cc(N3CCOCC3)nc2n1Cc1cccc(C(F)(F)F)c1C` [GSK2363608] displayed a Kd above 10000 nM.

The subject of a further experiment is GSK3A.
The compound `Cc1nnc(-c2ccc3occ(-c4ccc(S(C)=O)cc4)c3c2)[nH]1` (stereo not drawn) gave a dissociation constant Kd of 190 nM.

`O=C(Nc1n[nH]c2nc(-c3nccs3)c(Br)cc12)C1CC1` [SB-742251]: binding was put at a Kd of 290 nM.

For `O=C(Nc1n[nH]c2nc(-c3nccs3)c(Br)cc12)C1CCCC1` [SB-742609], binding was put at a Kd of 61 nM.
